According to PubChem BioAssay (NCI):
The panel holds about 79,000 compounds, 15% with a hit somewhere; the sample as a whole holds those more often. Activity calls are given as the source filed them. No stated cut-off is given here; in the data, active means growth inhibition above about 70%; inactive means the rest.

Experiments:
[1] = NCI Yeast Anticancer Drug Screen. Data for the rad50 strain (AID 155);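 further: 0% = growth of vehicle-only cultures of the same strain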; conditions: S. cerevisiae rad50 strain growth inhibition; at 50.0 µM; stronger effect = higher value
Method in brief: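 Relative growth inhibition (compound vs vehicle) was measured in yeast with a defined repair-gene alteration.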

[2] = NCI Yeast Anticancer Drug Screen. Data for the mec2-1 strain (AID 157); conditions: S. cerevisiae mec2-1 strain, at 50.0 µM, stronger effect = higher value
Method in brief: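 Strain: mec2-1 (DNA repair/cell cycle alteration). Compound exposure, then growth measured; inhibition expressed relative to vehicle.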

[3] = NCI Yeast Anticancer Drug Screen. Data for the sgs1 mgt1 strain (AID 161);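 further: 0% = growth of cultures given vehicle only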; conditions: S. cerevisiae sgs1 mgt1 strain, at 50.0 µM, stronger effect = higher value
Method in brief: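 Test agents were incubated with a DNA-repair-mutant yeast strain. Growth was then read and compared against vehicle-treated controls.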

[4] = NCI Yeast Anticancer Drug Screen. Data for the cln2 rad14 strain (AID 165);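 further: 0% = growth equal to vehicle treated cultures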; conditions: S. cerevisiae cln2 rad14 strain, at 50.0 µM, stronger effect = higher value
Method in brief: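 Compounds are applied to the cln2 rad14 yeast strain, and growth is then compared with that of vehicle-treated cultures to give inhibition.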

[5] = NCI Yeast Anticancer Drug Screen. Data for the bub3 strain (AID 167); conditions: S. cerevisiae bub3 mutant strain, at 50.0 µM, stronger effect = higher value
Method in brief: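 Screening used yeast with an engineered genetic alteration affecting cell cycle control. Compound-exposed cultures were compared with vehicle cultures, and reduced growth was taken as inhibition.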

[6] = NCI Yeast Anticancer Drug Screen. Data for the mlh1 rad18 strain (AID 175); conditions: S. cerevisiae mlh1 rad18 strain growth inhibition; at 50.0 µM; stronger effect = higher value
Method in brief: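 Read-out is yeast growth inhibition, calculated against vehicle-only controls. The compound was applied to a strain engineered with DNA damage repair alterations.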

Measured: growth inhibition

c1ccc(CCCCc2ccccn2)cc1
inactive: [1] 32% | [2] -13.1% | [3] 31.6% | [4] 0.2% | [5] 27.4% | [6] 25%

CCCCC/C=C1\CCC(CN2CCOCC2)C1=O (stereo unspecified)
active: [1] 89.5% | [2] 90.7% | [3] 91.9% | [4] 90.1% | [5] 90.3% | [6] 89%

COc1ccc(CC(N)C(=O)N(C)C2C(CO)OC(n3cnc4c(N(C)C)ncnc43)C2O)cc1 (stereo unspecified)
inactive: [1] 5.3% | [2] -10.8% | [3] -8.7% | [4] -25.7% | [5] 2.3% | [6] -7.45%

C=Cc1cc2c(cc1O)CC[C@@H]1[C@@H]2CC[C@]2(C)[C@@H](O)CC[C@@H]12
inactive: [1] 17.4% | [2] 17.4% | [3] 36.8% | [4] 29.7% | [5] 22.9% | [6] 36.1%

CCOC(=O)c1[nH]c(CC(=O)O)c(C(=O)OCC)c1C
inactive: [1] -6.8% | [2] 3% | [3] 9% | [4] -44.9% | [5] 3.9% | [6] 5.1%

O=C(NC(=O)C(F)(F)F)Nc1cccc(C(F)(F)F)c1
inactive: [1] 15.6% | [2] 1.1% | [3] -14.1% | [4] -4.85% | [5] -8.25% | [6] 2.9%

C[N+]1(C)CCC(c2ccccc2)(c2ccccc2)/C(=C2/C(=O)C(c3ccccc3)(c3ccccc3)CC[N+]2(C)C)C1
inactive: [1] -4.55% | [2] -7.9% | [3] 0.75% | [4] 35% | [5] -32% | [6] -20.8%

CCN(CC)c1ccc(S(=O)(=O)NC(=O)OC)cc1
inactive: [1] 3.55% | [2] -2% | [3] -0.65% | [4] 3.45% | [5] -1.25% | [6] -5.5%

CC(=O)O[C@]12CCCCCC1C1(O)C(O)CCC[C@H]12 (stereo partly specified)
inactive: [1] -29.4% | [2] -19.9% | [3] -54.8% | [4] 17.6% | [5] -26.1% | [6] -47.3%

NNC(N)=Nc1cccc2ccccc12
inactive: [1] -2.9% | [2] -7.5% | [3] 0.35% | [4] 15.7% | [5] 11.4% | [6] -18.6%

Cn1c([N+](=O)[O-])cnc1COS(=O)(=O)c1cccnc1
inactive: [1] 6.05% | [2] -9.15% | [3] 25.8% | [4] 11.1% | [5] 16.8% | [6] 15.6%

O=C(O)CCCCCNCC(CNCCCCCC(=O)O)(C(=O)O)C(=O)O
inactive: [1] 7.7% | [2] -2.8% | [3] -2.7% | [4] -8.5% | [5] -1.05% | [6] 5.2%

c1ccc(C[P+]2(c3ccccc3)c3ccccc3-c3ccccc32)cc1
inactive: [1] -25.9% | [2] -8% | [3] -11.2% | [4] 4.15% | [5] -6.6% | [6] -38.2%

NC(=S)/N=C/C1=C(O)CCCC1=O
inactive: [1] 2.05% | [2] 5.95% | [3] 16.4% | [4] 17% | [5] 14% | [6] 11.2%

NC(=S)NNc1ccccc1
inactive: [1] 0.2% | [2] -5.8% | [3] -0.05% | [4] -6.7% | [5] -2.6% | [6] -5.3%

Cc1ccc(S(=O)(=O)N2CCCSCCSCCCN(S(=O)(=O)c3ccc(C)cc3)CC2)cc1
inactive: [1] 8.85% | [2] -10.8% | [3] 4% | [4] -45% | [5] -10.1% | [6] 2.05%

C=CC12COC(=O)CC1CCC(=O)C2 (stereo unspecified)
inactive: [1] 4.75% | [2] -10.2% | [3] -14.2% | [4] -19.4% | [5] 13.4% | [6] -5.4%

CSCCCO
inactive: [1] -12.8% | [2] -20.6% | [3] 10.5% | [4] -39.1% | [5] -2.45% | [6] -7.4%

CCOC(=O)c1c(C)[nH]c(=S)c(C#N)c1-c1ccc(Cl)cc1
inactive: [1] 13% | [2] 12.1% | [3] 34.4% | [4] 4.55% | [5] 28.6% | [6] -1.55%

CN(C)c1ccc(N=C(C#CC#Cc2ccccc2)c2ccccc2)cc1
inactive: [1] 3.85% | [2] -4% | [3] 7.55% | [4] -42.4% | [5] -19.4% | [6] 24.8%

Cc1ccc(S(=O)(=O)O/N=C2\CCC\C2=C/c2ccccc2)cc1
inactive: [1] 7.65% | [2] -2.25% | [3] 26% | [4] 14.6% | [5] -8.55% | [6] 23.8%

O=S(=O)(O)Cc1ccccc1
inactive: [1] -29.9% | [2] -21.9% | [3] -19.1% | [4] -24.4% | [5] 2.45% | [6] 2.35%

CCCCCCCCCCCCCCCCCC(=O)[O][Al][O]C(C)C
inactive: [1] -38.1% | [2] -35% | [3] -10.8% | [4] 4.55% | [5] -19.5% | [6] -14.9%

CC1(O)CCC(C(C)(C)C)CC1 (stereo unspecified)
inactive: [1] 22.6% | [2] 12.3% | [3] -1.2% | [4] 2.05% | [5] 2.95% | [6] 11.1%

CCc1nnc2ncccn12
inactive: [1] -1.15% | [2] -10.9% | [3] 4.25% | [4] -5.95% | [5] 10.4% | [6] -2.9%

CC1C(c2ccccc2)(N(C)C)CS1(=O)=O (stereo unspecified)
inactive: [1] -3.15% | [2] -8.5% | [3] -6.4% | [4] -74.7% | [5] 12.7% | [6] -8.6%

CC1(C)COC(c2ccccc2Cl)OC1
inactive: [1] 20.1% | [2] 9% | [3] -0.45% | [4] -24.6% | [5] 0.7% | [6] 18.6%

Cc1cc(N(CCC#N)CCC#N)ccc1/C=C(\NC(=O)/C=C/c1ccccc1)NC(=O)Nc1ccc(Cl)cc1
inactive: [1] 13.5% | [2] 2.75% | [3] -17.9% | [4] 10.8% | [5] 12.5% | [6] 29.2%

NC(=S)N/N=C1\CCCCC1C(O)(C(F)(F)Cl)C(F)(F)Cl (stereo unspecified)
inactive: [1] -26.2% | [2] -33.8% | [3] -19.1% | [4] -8.9% | [5] -11.5% | [6] -25.2%

N#C/C(=C/C=C/c1ccccc1)c1ccc([N+](=O)[O-])cc1
inactive: [1] 22% | [2] 23.4% | [3] 24.8% | [4] -8.2% | [5] 36.5% | [6] 18.9%

CCCC(CCC)=C1C(=O)N=C(N)NC1=O
inactive: [1] -6.45% | [2] 4.9% | [3] -2.7% | [4] -9.05% | [5] -7.35% | [6] -16%

CCN(CC)P1(=O)C=C(C)C2C1C1C=C(C)C2P1(=O)N(CC)CC (stereo unspecified)
inactive: [1] 3.5% | [2] -2.45% | [3] -5.25% | [4] -5.25% | [5] -34.8% | [6] -13.2%

Fc1ccc(-c2ccc(F)cc2)cc1
inactive: [1] -18.6% | [2] -15.4% | [3] -12.1% | [4] -44.9% | [5] -6.8% | [6] -23.1%

O=C(Nc1ccc(Br)cc1)C(=O)C(C(=O)c1ccc(Cl)c(Cl)c1)C1OC(=O)c2ccccc21 (stereo unspecified)
inactive: [1] 59.1% | [2] 42.5% | [3] 36.6% | [4] 64.5% | [5] 47.3% | [6] 36.7%

Clc1ccc(-c2oc(-c3ccc(Cl)cc3)c3ccccc23)cc1
inactive: [1] -3.85% | [2] -13.2% | [3] 4.75% | [4] -78.2% | [5] -15.5% | [6] -23.6%

CC(/C=N/Nc1ccccc1)=N\N=c1/scc(-c2ccc(Cl)cc2)n1-c1ccc(Cl)cc1
inactive: [1] 22.4% | [2] 4.65% | [3] 13.9% | [4] -0.2% | [5] 11.1% | [6] 27.9%

CCOC(=O)c1c(O)[nH]c(=O)c(CC)c1C
inactive: [1] -13.2% | [2] -29.3% | [3] -45.8% | [4] -16.4% | [5] -30.8% | [6] -4.1%

O=C(c1ccccc1)c1ccc(Cl)c(Cl)c1
inactive: [1] -5.3% | [2] -23.3% | [3] 2.05% | [4] -55.5% | [5] 6.65% | [6] -8.05%

CCC(C#N)N(Cc1cccc(CN(C(C)=O)C(C#N)CC)c1)C(C)=O (stereo unspecified)
inactive: [1] -5.9% | [2] -11.7% | [3] -4.15% | [4] -29.9% | [5] -25.7% | [6] -43.9%

CCOC(=O)CCC(NC(=O)c1ccc(NCc2nc3c([nH]2)c(=O)n(C)c(=O)n3C)cc1)C(=O)OCC (stereo unspecified)
inactive: [1] 1.95% | [2] 13.3% | [3] 13.6% | [4] 2.6% | [5] -8.75% | [6] 14.4%

CC12C(=O)OC3CCC1CC32 (stereo unspecified)
inactive: [1] 10.8% | [2] 7.1% | [3] -5.85% | [4] -26.6% | [5] 6.65% | [6] 2.95%
